PubChem BioAssay (NCI)
The panel holds about 83,000 compounds, 20% with a hit somewhere; the sample as a whole holds those more often.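 Plates (96-well) were seeded with cells, treated with compound at one concentration, and incubated for 48 hours before percent growth was determined.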 Calls of active or inactive are those of the source. How the source made its calls: active means growth percent below 10; inactive means the rest.

Legend:
Assay in all cases: NCI-60 one-dose screen, 48 h (100 = growth as untreated, 0 = no growth, -100 = all killed)
Conditions in all cases: 10 µM unless noted
NCI-H23 lung = system: NCI-H23 lung
NCI-H226 lung = system: NCI-H226 lung
HOP-62 NSCLC = system: HOP-62 NSCLC
NCI-H460 lung = system: NCI-H460 lung
NCI-H522 lung = system: NCI-H522 lung
A549/ATCC NSCLC = system: A549/ATCC NSCLC
786-0 renal = system: 786-0 renal
COLO 205 colon = system: COLO 205 colon
HOP-92 NSCLC = system: HOP-92 NSCLC
NCI-H322M lung = system: NCI-H322M lung

Measured: growth

O=C(CCCCC1CCSS1)Nc1ncnc2n[nH]c(-c3ccc(Oc4ccccc4)cc3)c12 (centres undefined)
inactive: NCI-H23 lung 59.2% | NCI-H226 lung 94.2% | HOP-62 NSCLC 65.6% | NCI-H522 lung 70.3% | A549/ATCC NSCLC 37% | 786-0 renal 117% | COLO 205 colon 88.9%
active: NCI-H460 lung 2.83%

NC(=O)CCC(C(=O)O)N1C(=O)c2ccc(O)cc2C1=O (centres undefined)
inactive: NCI-H23 lung 118% | NCI-H226 lung 107% | HOP-62 NSCLC 113% | NCI-H460 lung 109% | HOP-92 NSCLC 93.2% | NCI-H522 lung 102% | A549/ATCC NSCLC 122% | 786-0 renal 111% | COLO 205 colon 119%

O=C(c1ccccc1)C1C(=O)N2C(=S)N(c3ccccc3)C(=O)C2C1c1ccc(Cl)cc1 (centres undefined)
inactive: NCI-H23 lung 88.2% | NCI-H226 lung 74.5% | HOP-62 NSCLC 93.4% | NCI-H460 lung 86.8% | HOP-92 NSCLC 91.3% | NCI-H522 lung 94% | A549/ATCC NSCLC 101% | 786-0 renal 100% | COLO 205 colon 112%

COc1ccc2nc3ccc(OC)cc3c(SCCCN)c2c1
inactive: NCI-H23 lung 74.5% | NCI-H226 lung 97.8% | HOP-62 NSCLC 79.8% | NCI-H460 lung 110% | HOP-92 NSCLC 43.6% | NCI-H522 lung 57.7% | A549/ATCC NSCLC 79.6% | 786-0 renal 49% | COLO 205 colon 48.9%

COC(=O)[C@H]1CCCN1C[C@@H](O)CN1C(=O)/C(=C\c2cc(OC)c(OC)c(OC)c2)c2ccccc21
inactive: NCI-H23 lung 106% | NCI-H226 lung 96.6% | HOP-62 NSCLC 108% | NCI-H460 lung 94.9% | HOP-92 NSCLC 105% | NCI-H522 lung 97.8% | A549/ATCC NSCLC 90.3% | 786-0 renal 101% | COLO 205 colon 121%

C/C(=N/O)c1ccc(F)cc1
inactive: NCI-H23 lung 84% | NCI-H226 lung 91.5% | HOP-62 NSCLC 92.8% | NCI-H460 lung 36.6% | HOP-92 NSCLC 109% | NCI-H522 lung 55.4% | A549/ATCC NSCLC 103% | 786-0 renal 107% | COLO 205 colon 90.6%

CCNC(=O)c1[nH]cc(-c2ccccc2)c1-c1cc(OC)c2c(c1OC)OCO2
inactive: NCI-H23 lung 93.8% | NCI-H226 lung 86.9% | HOP-62 NSCLC 91.8% | NCI-H460 lung 108% | HOP-92 NSCLC 83.9% | NCI-H522 lung 93.4% | A549/ATCC NSCLC 96% | 786-0 renal 101% | COLO 205 colon 111%

N#Cc1c(-c2ccccc2)cc(-c2ccccc2)n(CCCCCC(=O)Nc2ccccc2N)c1=O
inactive: NCI-H23 lung 81.2% | NCI-H226 lung 69.9% | HOP-62 NSCLC 82.3% | NCI-H460 lung 50.9% | HOP-92 NSCLC 51.9% | NCI-H522 lung 55.8% | A549/ATCC NSCLC 71.2% | 786-0 renal 57.6%

COc1cc(-c2cc(-c3ccc(N(C)C)cc3)nc(N3CCC(O)CC3)c2C#N)cc(OC)c1OC
active: NCI-H23 lung 3.6% | NCI-H226 lung -6.93% | NCI-H460 lung -27.9% | HOP-92 NSCLC -25% | NCI-H522 lung -36.3% | 786-0 renal -3.55% | COLO 205 colon -17.2%
inactive: HOP-62 NSCLC 41.4% | A549/ATCC NSCLC 11.5%

CCCCCCCCn1ccc2cc(NC(=O)Cn3cc(CN4CCCCC4)nn3)ccc21
inactive: NCI-H23 lung 75% | NCI-H226 lung 79.4% | HOP-62 NSCLC 58.6% | HOP-92 NSCLC 38.1% | NCI-H522 lung 10.3% | A549/ATCC NSCLC 25.2%
active: NCI-H460 lung -50.6% | 786-0 renal -68.5% | COLO 205 colon -80%

O=C(NCCCN1CCOCC1)c1cccc(N2C(=O)/C(=C/c3ccc(F)cc3)SC2=S)c1
inactive: NCI-H23 lung 92.5% | NCI-H226 lung 90.4% | HOP-62 NSCLC 100% | NCI-H460 lung 107% | HOP-92 NSCLC 46.7% | NCI-H522 lung 90.3% | A549/ATCC NSCLC 103% | 786-0 renal 97.2% | COLO 205 colon 111%

C=C(C)[C@@H]1CC[C@]2(C)[C@H](CC=C3[C@@H]4[C@H](C)[C@@H](C)CC[C@]4(CO)CC[C@]32C)[C@@]1(C)CCCN
active: HOP-62 NSCLC -63.1% | NCI-H460 lung -81.9% | HOP-92 NSCLC 4.6% | NCI-H522 lung -41.8% | A549/ATCC NSCLC -31.6% | COLO 205 colon -57.2%
inactive: NCI-H23 lung 60.9% | NCI-H226 lung 84.5% | 786-0 renal 39.3%

O=S(=O)(Nc1ccccc1)c1ccc(C2CC3(Cl)C(Cl)=C(Cl)C2(Cl)C3(Cl)Cl)cc1 (centres undefined)
inactive: NCI-H23 lung 22.1% | NCI-H226 lung 74.3% | NCI-H322M lung 61.5% | NCI-H460 lung 21.1% | NCI-H522 lung 29.9% | A549/ATCC NSCLC 30.2% | 786-0 renal 32.4% | COLO 205 colon 29.2%

C#CCn1cnc2c(Nc3cccc(NC(=O)C=C)c3)ncnc21
inactive: NCI-H23 lung 89.7% | NCI-H226 lung 66.3% | HOP-62 NSCLC 75.2% | NCI-H460 lung 80.3% | HOP-92 NSCLC 68.5% | NCI-H522 lung 79.4% | A549/ATCC NSCLC 63.9% | 786-0 renal 61.7% | COLO 205 colon 84.4%

C=C(CNCCc1ccc(O)cc1)[C@@H]1CC[C@]2(CO)CC[C@]3(C)[C@H](CC[C@@H]4[C@@]5(C)CCC(NCCO)C(C)(C)[C@@H]5CC[C@]43C)[C@@H]12 (some centres undefined)
inactive: NCI-H226 lung 81.5%
active: NCI-H23 lung -33.5% | HOP-62 NSCLC -68.7% | NCI-H460 lung -87.4% | HOP-92 NSCLC -62.6% | NCI-H522 lung -67.2% | A549/ATCC NSCLC -39% | 786-0 renal -92.1% | COLO 205 colon -68.5%

CS(=O)(=O)c1cccc(-c2c(-c3cccc(OS(N)(=O)=O)c3)nc3sccn23)c1
inactive: NCI-H23 lung 108% | NCI-H226 lung 92.5% | HOP-62 NSCLC 93.8% | NCI-H460 lung 105% | HOP-92 NSCLC 77.8% | NCI-H522 lung 96.9% | A549/ATCC NSCLC 106% | 786-0 renal 101% | COLO 205 colon 117%

COc1ccc(/C(C)=C(/c2ccc(OCCCN(C)C)cc2)c2ccc(OC(=O)Cc3ccccc3)cc2)cc1
inactive: NCI-H23 lung 76.4% | NCI-H226 lung 91.5% | HOP-62 NSCLC 83.3% | NCI-H460 lung 70.8% | HOP-92 NSCLC 50.5% | NCI-H522 lung 57.5% | A549/ATCC NSCLC 58.4% | 786-0 renal 71.6% | COLO 205 colon 76.1%

Cc1ccc(-c2nc(/C=C3/C(=O)Nc4ccccc43)c3ccccn23)cc1
inactive: NCI-H23 lung 72.6% | NCI-H226 lung 88.7% | HOP-62 NSCLC 91.8% | NCI-H460 lung 40.7% | HOP-92 NSCLC 105% | NCI-H522 lung 57.7% | A549/ATCC NSCLC 75.1% | 786-0 renal 104% | COLO 205 colon 92.2%

O=C(c1cc2ccccc2o1)c1nn(-c2ccccc2)/c(=N/N=Cc2cn(-c3ccccc3)nc2-c2cc3ccccc3oc2=O)s1
inactive: NCI-H23 lung 99.4% | NCI-H226 lung 99.4% | HOP-62 NSCLC 97.6% | NCI-H460 lung 106% | HOP-92 NSCLC 73.2% | NCI-H522 lung 88% | A549/ATCC NSCLC 106% | 786-0 renal 103% | COLO 205 colon 117%

CC(C)N1CCN(Cc2ccc3c(NNC(=O)c4ccccc4)nc4cc(F)ccc4n23)CC1
inactive: NCI-H23 lung 28.6% | NCI-H226 lung 14.5% | HOP-62 NSCLC 24.9% | HOP-92 NSCLC 49% | NCI-H522 lung 22.8% | A549/ATCC NSCLC 16.2% | 786-0 renal 34.2% | COLO 205 colon 17.1%
active: NCI-H460 lung 3.96%

C1=CN2CC(c3ccccc3)=NNC2c2ccccc21 (centres undefined)
inactive: NCI-H23 lung 76.1% | NCI-H226 lung 63.3% | HOP-62 NSCLC 72.4% | NCI-H460 lung 98% | HOP-92 NSCLC 76.7% | NCI-H522 lung 75.5% | A549/ATCC NSCLC 95.1% | 786-0 renal 99.3% | COLO 205 colon 113%

Cc1ccc(-n2c(=S)[nH]c3sc4c(c3c2=O)CCC(=O)C4)cc1
inactive: NCI-H23 lung 68.7% | NCI-H226 lung 83.4% | HOP-62 NSCLC 63.6% | NCI-H460 lung 17.2% | HOP-92 NSCLC 57% | NCI-H522 lung 10.2% | A549/ATCC NSCLC 51.8% | 786-0 renal 29.5% | COLO 205 colon 81.6%

CCCCCC(=O)OCC(=O)O[C@@H]1C[C@]2(C(C)C)O[C@@]1(C)[C@@H]1CC[C@@H](C)[C@H]1[C@@H]2OC(=O)/C=C/c1ccccc1
inactive: NCI-H23 lung 91.3% | NCI-H226 lung 86% | HOP-62 NSCLC 91.7% | NCI-H460 lung 93.3% | HOP-92 NSCLC 95.3% | NCI-H522 lung 55.9% | A549/ATCC NSCLC 78.7% | 786-0 renal 54.4%

CS(=O)(=O)Nc1cc(-c2ccc3ncnc(Nc4c(Cl)ccc5c4OCO5)c3c2)cnc1Cl
active: NCI-H23 lung 0.217% | HOP-62 NSCLC 9.21% | NCI-H460 lung 7.13% | HOP-92 NSCLC -10.5% | NCI-H522 lung -13.8% | A549/ATCC NSCLC -13.7% | 786-0 renal 0.785% | COLO 205 colon -45%
inactive: NCI-H226 lung 12.7%

N#CC1CCc2c(c(-c3cn[nH]c3C(F)(F)F)nc3c(F)cc4[nH]ncc4c23)C1 (centres undefined)
active: NCI-H522 lung -14.6% | COLO 205 colon 7.05%
inactive: NCI-H23 lung 25.3% | NCI-H226 lung 48.8% | HOP-62 NSCLC 34.8% | NCI-H460 lung 38.9% | HOP-92 NSCLC 36.5% | A549/ATCC NSCLC 75% | 786-0 renal 36.8%

C=C1C(=O)O[C@H]2[C@H]1CC/C(COC(=O)NCc1ccc(Cn3c(=O)sn(CCI)c3=O)cc1)=C\CC[C@@]1(C)O[C@@H]21
inactive: NCI-H23 lung 88.5% | NCI-H226 lung 85.7% | NCI-H460 lung 98.1% | A549/ATCC NSCLC 108% | 786-0 renal 59.6%
active: HOP-92 NSCLC -19% | NCI-H522 lung -92.8% | COLO 205 colon -24.1%
